# The supplement of paper PMC6555819
# Key:
# Test in all cases: PBM binding z-score (relative to random genomic background probes); higher = stronger binding; sequences stand for … in GC…GCGATTGACAGCGTAGAATGAAGG
# [1] = tested on: FXR:RXRa (NR concentration 270 nM, RXRa partner concentration 90 nM)
# Method in brief: (§1)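 On custom Agilent 4×180K arrays, double-stranded probes with 34-nt variable regions carried direct-repeat seeds, single-nucleotide variants, half-site ablations or random human genomic background. Ligand-free nuclear receptor dimers were applied for 1 h, and binding was read with antibodies against each partner (one per run). Binding z-scores come from regression-normalized fluorescence, with the random background probes as reference.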
# [2] = tested on: LXRa homodimer (NR concentration 270 nM)
# Method in brief: as §1
# [3] = tested on: LXRb homodimer (NR concentration 270 nM)
# Method in brief: as §1
# [4] = tested on: PPARa:RXRa (NR concentration 270 nM, RXRa partner concentration 90 nM)
# Method in brief: as §1
# [5] = tested on: PPARg:RXRa (NR concentration 180 nM, RXRa partner concentration 90 nM)
# Method in brief: as §1
# [6] = tested on: PPARg:RXRa 270nM:90nM, anti-RXR (NR concentration 270 nM, RXRa partner concentration 90 nM)
# Method in brief: as §1
# [7] = tested on: PPARg:RXRa 30nM:10nM, anti-RXR (NR concentration 30 nM, RXRa partner concentration 10 nM)
# Method in brief: as §1
# [8] = tested on: PPARg:RXRa 90nM:30nM, anti-RXR (NR concentration 90 nM, RXRa partner concentration 30 nM)
# Method in brief: as §1
# [9] = tested on: PPARg:RXRa DBDmut IVT, anti-RXR (DBD mutation: RXRa K156A/R161A, NR concentration 270 nM, RXRa partner concentration 90 nM)
# Method in brief: as §1
# [10] = tested on: PPARg:RXRa IVT, anti-PPARg (NR concentration 270 nM, RXRa partner concentration 90 nM)
# Method in brief: as §1
# [11] = tested on: PPARg DBDmut:RXRa IVT, anti-PPARg (DBD mutation: PPARg1 K132A/R137A, NR concentration 270 nM, RXRa partner concentration 90 nM)
# Method in brief: as §1
# [12] = tested on: PPARg DBDmut IVT, anti-PPARg (DBD mutation: PPARg1 K132A/R137A, NR concentration 270 nM)
# Method in brief: as §1
# [13] = tested on: PPARg homodimer (NR concentration 180 nM)
# Method in brief: as §1
# [14] = tested on: PXR:RXRa (NR concentration 270 nM, RXRa partner concentration 90 nM)
# Method in brief: as §1
# [15] = tested on: PXR homodimer (NR concentration 270 nM)
# Method in brief: as §1
# [16] = tested on: RARa:RXR (NR concentration 270 nM, RXRa partner concentration 90 nM)
# Method in brief: as §1
# [17] = tested on: RARa homodimer (NR concentration 270 nM)
# Method in brief: as §1
# [18] = tested on: RARb:RXRa (NR concentration 270 nM, RXRa partner concentration 90 nM)
# Method in brief: as §1
# [19] = tested on: RARb homodimer (NR concentration 270 nM)
# Method in brief: as §1
# [20] = tested on: LXRa:RXRa (NR concentration 270 nM, RXRa partner concentration 90 nM)
# Method in brief: as §1
Sequence,PBM binding z-score [1],PBM binding z-score [2],PBM binding z-score [3],PBM binding z-score [4],PBM binding z-score [5],PBM binding z-score [6],PBM binding z-score [7],PBM binding z-score [8],PBM binding z-score [9],PBM binding z-score [10],PBM binding z-score [11],PBM binding z-score [12],PBM binding z-score [13],PBM binding z-score [14],PBM binding z-score [15],PBM binding z-score [16],PBM binding z-score [17],PBM binding z-score [18],PBM binding z-score [19],PBM binding z-score [20]
GCTTACGGGTCCAAGGTTATAGCATGAATAGAAT,0.369,-0.143,-0.0563,1.78,1.97,2.86,1.43,2.47,0.18,0.338,0.865,-0.558,0.0227,0.869,0.331,1.06,0.0844,0.932,0.871,
ACTTACGGGTCAACGAGGTCATAGCACGCGTATA,7.21,3.72,1.13,,6.76,6.81,3.78,5.73,4.12,5.29,2.33,3.32,4.63,,11.6,7.02,2.3,4.82,5.04,6.34
CGTCCAAGGTCAAAGGTCAATGAAGAGATGACGG,8.53,4.31,2.18,,10.8,9.12,8.3,9.78,3.66,6.01,0.925,0.0116,3.92,7.05,1.95,8.9,1.95,6.08,5.56,7.3
ATATGTAGGTTGGGGTCATTCAGAAAGTAGGGAA,5.99,2.32,4.74,6.11,7.05,6.09,3.16,5.4,3.81,4.46,,2.36,3.59,6.18,3.64,6.42,3.34,3.75,4.06,5.41
TAGCCTAGGTCATTCAGGGGCCACTATAGAAAGC,4.76,1.27,1.1,3.95,2.63,2.83,0.439,2.09,2.08,3.19,0.203,-0.136,2.11,3.08,-0.109,4.13,0.262,4.11,3.28,
TCTGCTAGGTCAACGTTGGTCAGCTAATCTGCTA,3.38,-0.139,0.362,3.2,2.49,3.4,1.9,2.71,3.92,4.38,-0.219,0.673,0.191,1.56,-0.62,2.22,-1.27,4.03,3.31,
ATATGTAGGTCAAGGGTCATTCAGGTTGGTTCGC,7.27,5.58,2.07,,,10.5,11.7,11.7,8.58,9.34,5.02,3.68,4.44,,2.53,,1.72,5.35,5.1,6.25
ATATGTAGGTTAGGGGTCATTCAGGTTGGTTCGC,6.13,4.58,3.55,6.51,11.4,9.8,10.2,11,7.09,7.13,1.75,2,5.22,,6.76,,2.76,3.82,4.47,5.98
CTATGTAGGTTAGGGGGGTCATTCAGTTTGAAAG,5.78,3.89,,,9.03,7,5.35,7.07,6.54,6.9,,,4.93,6.22,11.2,5.88,3.17,4.13,4.06,5.66
ACTCGGAGGACAAAGGTCAGGGCTACGCCAGTGA,4.61,1.43,-0.0403,4.98,9.17,7.08,5.85,7.6,0.813,3.76,0.115,-0.434,4.95,4.18,0.463,5.81,1.53,4.69,4.65,
TATCAAAGTTCAAAGGTAACGTAAGTATCCACAC,6.87,6.56,3.08,5.56,6.12,6.03,3.65,5.24,0.181,2.37,1.61,1.66,2.55,5.83,4.87,6.67,2.48,5.07,3.91,
CTATGTAGGTTACGGGGGTCATTCAGTTTGAAAG,5.4,2.93,,,9.31,7.81,5.47,7.92,7.41,7.98,,,2.65,6.2,10.9,6.09,0.56,3.71,4.09,5.54
AGAATGAGGTTACCAAAGTTCAGGGAAACGCTTG,3.73,7.31,-0.0133,4.6,3.65,4.08,1.65,3.24,3.96,4.09,0.616,0.161,1.31,6.02,3.03,3.93,0.38,3.81,3.93,
ATCAAAAGGTCGAGGTGAGTATAGAGAAAGGGAA,4.62,0.533,1.32,,3.37,3.94,1.51,2.81,0.945,2.79,1.63,1.54,2.27,2.86,1.09,,1.57,4.53,3.28,4.01
CTATGTAGGTCAAGGGGGTCATTCAGTTTGAAAG,7.19,4.49,,,,9.27,8.54,10.3,8.6,9.07,,,5.3,,13.1,,2.29,5.06,4.85,5.9
CGAACTAGGTCATCCAGGTCAGTGAATACATTGA,5.02,1.02,-0.0563,5.17,7.77,6.49,4.46,6.24,8.34,8.34,6.69,1.38,4.66,3.99,7.58,3.63,1.17,4.3,4.14,

Sequence,PBM binding z-score [1],PBM binding z-score [2],PBM binding z-score [3],PBM binding z-score [4],PBM binding z-score [5],PBM binding z-score [6],PBM binding z-score [7],PBM binding z-score [8],PBM binding z-score [9],PBM binding z-score [10],PBM binding z-score [11],PBM binding z-score [12],PBM binding z-score [13],PBM binding z-score [14],PBM binding z-score [15],PBM binding z-score [16],PBM binding z-score [17],PBM binding z-score [18],PBM binding z-score [19],PBM binding z-score [20]
GGAACGAGGGCAAAGTTCATAGCATCTGTCGACG,4.26,3.9,-0.156,,,9.67,9.74,10.7,4.19,6.1,0.354,-0.0901,3.42,5.81,4.46,6.65,0.559,4.01,3.75,4.95
TCTAGTTGGTCAAAGGTCACGCACTCGAAATGCG,6.9,4.78,1.9,,12,10.2,12.6,12.2,3.84,6.68,3.73,2.56,6.55,,1.96,,4.59,,5.32,6.16
TCGAGTAGGTCACGGGGGCATTCAGGGATGAAGA,6.7,1.07,,,9.41,7.99,5.9,7.7,6.73,7.67,,,3.98,4.92,1.77,5.53,1.36,4.66,4.32,5.3
CCTAGTTGGTCAAGGTCACACCCGCTATAGGTAC,3.45,2.19,1.02,3.85,2.92,3.27,1.13,2.4,2.17,3.67,0.989,0.599,3.09,3.95,2.06,4.02,1.87,4.12,4.39,
CGTCCAAGGTCTAGGTCAGTGAAAGAGACTCGAA,0.449,-0.0366,-0.741,1.06,-0.0446,0.357,-0.506,-0.014,0.895,1.61,-1.11,-1.28,0.763,,-0.179,0.514,0.0377,2.48,2.38,0.249
CCGACGGGGGCAAAGGTTACCATACTCAGTACGA,5.52,0.667,5.6,,10,9.24,8.76,10.4,2.71,5.25,2.34,3.31,2.4,5.31,0.704,,0.677,3.84,3.21,5.02
TCTTGTAGATCAATAGAAGTTAAGAAAGTGCGCT,0.718,-0.154,0.0744,0.693,-5.78e-05,1.83,3.04,2.6,1.85,0.217,0.211,1.07,0.551,0.615,0.29,0.734,0.368,0.0854,-0.511,
TCGCCTAGGTCATGGGCCAGTATACCACGCGAAC,4.68,0.142,-0.146,4.13,3.52,3.4,1.9,2.9,1.88,2.65,0.306,-0.587,1.21,1.7,-0.2,2.97,-0.243,3.97,3.12,
ATCGAAAGGTCGAAGGTGAGCATACCCACCCGAA,4.19,0.288,0.758,5.01,5.08,5.08,2.36,4.36,0.147,2.39,0.377,0.499,1.46,3.16,0.092,4.44,0.708,3.86,3.01,
CCTTACGGGTCACTCCAGGTCATAGCATCGGAGT,5.36,7.03,0.548,4.91,4.38,4.54,1.86,3.2,2.73,4.39,-0.278,-0.144,2.14,6.17,1.15,4.49,0.835,4.25,4.42,
AGAATGAGATTACCAAAGATCAGGGAAACGCTTG,-0.562,-0.342,-0.574,-0.285,0.538,-0.216,-0.00239,0.0878,-0.34,-0.595,0.561,0.0997,-0.0322,-0.245,-0.0511,-0.182,-0.0131,-0.301,-0.938,
ATATGTAGGATAGCTGGGGTCATTCAGACTAGGC,3.09,1.63,1.33,4.6,2.42,3.01,1.01,2.38,3.17,2.82,0.891,1.52,5.47,5.76,2.24,5.49,1.21,2.54,3.16,
CTATGTGGGTTAAGGGGGTCATTCAGTTTGAAAG,5.61,3.82,,,8.76,7.71,5.51,7.71,7.57,7.71,,,6.11,6.07,12.1,5.68,3.73,3.91,4.44,5.47
CGTCCAAGGTCATAGGAGGTCAATGAAGACAGAT,7.84,6.78,1.44,,5.9,6.13,2.88,5.04,3,5.13,0.774,0.632,4.29,7.13,6.06,6.16,1.49,,5.71,7.73
AATACAGGGTCATCTTAGGCCAGAGTACGCACAG,7.35,2.36,1.74,6.06,6.19,5.79,2.46,4.59,2.7,3.86,1.51,0.721,2.17,5.05,1,4.73,0.742,4.22,3.87,
